# Laboratory results as given in PubChem BioAssay (NCATS).
# Several values for one entry are separate records, joined by “and”; a condition that tells them apart may be missing. Equal entries are not always repeated. Inconclusive results are not listed. A call without a number means that no potency is given here. Activity calls are given as the source filed them. Unless noted, the call rests on the fitted dose curve.
# Key:
# [1] = target: Androgen receptor (Homo sapiens) (UniProt P10275); experiment: qHTS assay for small molecule agonists of androgen receptor signaling (AID 588515; active means well fitted curve in the direction sought with a large enough effect in the signal ratio, with a control signal flat; the % refers to the signal ratio); conditions: AR-UAS-bla HEK293, beta-lactamase ratio, agonist 16 h; stronger effect = higher value
# Procedure, shortened: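 EC50 and efficacy came from Hill fits of titrations (up to 92 uM) normalized to 30 nM R1881 as 100% and DMSO as 0%. Compound exposure was 16 h at 37 C on AR-UAS-bla HEK293 cells, with a 405/460/530 nm CCF4 fluorescence read.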
# [2] = target: Androgen receptor (Homo sapiens) (UniProt P10275); experiment: qHTS assay for small molecule antagonists of androgen receptor signaling (AID 588516; active means well fitted curve in the direction sought with a large enough effect in the signal ratio, with a control signal flat, not every such curve was filed as active; the % refers to the signal ratio)
# Procedure, shortened: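 AR-UAS-bla GripTite HEK 293 cells (2000/well) treated with compound titrations plus 10 nM R1881 for 16 h at 37C. Beta-lactamase read by CCF4 FRET (460/530 nm); IC50 from Hill fits, normalized to R1881 and DMSO control wells.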
# [3] = target: Bile acid receptor (Homo sapiens) (UniProt Q96RI1); experiment: qHTS assay for small molecule antagonists of farnesoid X receptor signaling (AID 588526)
# Procedure, shortened: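 Beta-lactamase reporter antagonist mode: HEK293T FXR-UAS-bla cells, titrated compound, CDCA stimulation, 16 h 37 C, CCF4 dye 2 h RT. Data normalized to CDCA 50 uM and DMSO; Hill-fit IC50.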
# [4] = target: Bile acid receptor (Homo sapiens) (UniProt Q96RI1); experiment: qHTS assay for small molecule agonists of farnesoid X receptor signaling (AID 588527); conditions: HEK293T FXR-UAS-bla, beta-lactamase ratio, 16 h; stronger effect = higher value; further: series mostly up to about 77 µM
# Procedure, shortened: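 FXR-UAS-bla HEK293T, 10% dialyzed FBS; cpds up to 92 uM titration, 16 h 37 C; CCF4 dye 2 h RT; fluorescence. Normalized to chenodeoxycholic acid 100 uM (100%) and DMSO (0%); Hill fit gives EC50, efficacy.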
# [5] = target: Glucocorticoid receptor (Homo sapiens) (UniProt P04150); experiment: qHTS assay for small molecule agonists of glucocorticoid receptor signaling (AID 588532; active means well fitted curve in the direction sought with a large enough effect in the signal ratio, with a control signal flat; the % refers to the signal ratio); conditions: HeLa MMTV-bla, beta-lactamase ratio, agonist, 18 h; stronger effect = higher value; percent of dexamethasone control, DMSO zero
# Procedure, shortened: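 Quantitative HTS using CellSensor MMTV-bla HeLa cells in charcoal/dextran-treated serum; compounds tested up to 92 uM. After 18 h at 37 C, CCF4 dye reported reporter induction.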
# [6] = target: Glucocorticoid receptor (Homo sapiens) (UniProt P04150); experiment: qHTS assay for small molecule antagonists of glucocorticoid receptor signaling (AID 588533; active means well fitted inhibition curve with a large enough effect in the signal ratio, with a control signal flat, not every such curve was filed as active; the % refers to the signal ratio;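 further: cells stimulated with 2 nM dexamethasone as agonist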)
# Procedure, shortened: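 Antagonist-mode qHTS: compound titrations added to GRE-bla HeLa cells, then dexamethasone 2 nM final; 18 h, 37 C. CCF4 FRET fluorescence normalized to dexamethasone and DMSO; IC50 from Hill fit.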
# [7] = target: Peroxisome proliferator-activated receptor gamma (Homo sapiens) (UniProt P37231); experiment: qHTS assay for small molecule agonists of peroxisome proliferator-activated receptor gamma signaling (AID 588536; active means well fitted curve in the direction sought with a large enough effect in the signal ratio, with a control signal flat, not every such curve was filed as active; the % refers to the signal ratio)
# Procedure, shortened: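 PPAR-gamma-UAS-bla HEK293 cells in medium with 1% charcoal/dextran-treated FBS were exposed to compounds for 16 h at 37 C. Beta-lactamase activity was read with CCF4 substrate (405 nm excitation, 460/530 nm emission).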
# [8] = target: Vitamin D3 receptor (Homo sapiens) (UniProt P11473); experiment: qHTS assay for small molecule antagonists of vitamin D receptor signaling (AID 588541);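 further: receptor activated by calcitriol during compound treatment; series mostly up to about 77 µM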
# Procedure, shortened: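 Antagonist-mode beta-lactamase reporter assay: HEK293T VDR-UAS-bla cells were exposed to titrated compound alongside 1-alpha,25-dihydroxyvitamin D3 at 3 nM final for 16 h. Values were normalized to the 50 nM agonist control and DMSO basal, with IC50 and efficacy from Hill equation fits.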
# [9] = target: Vitamin D3 receptor (Homo sapiens) (UniProt P11473); experiment: qHTS assay for small molecule agonists of vitamin D receptor signaling (AID 588543)
# Procedure, shortened: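 VDR-UAS-bla HEK293T cells, 2000/well, 2% charcoal-stripped FBS; compound titration 16 h at 37 C; CCF4 beta-lactamase ratio read. Normalized to 50 nM 1-alpha,25-dihydroxyvitamin D3 (100%) and DMSO; Hill fit gives EC50, efficacy.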
# [10] = qHTS assay for small molecule agonists of retinoid X receptor alpha signaling (AID 588544); conditions: HEK293T RXRa-UAS-bla, beta-lactamase reporter, 18 h; 530 nm emission
# [11] = target: Retinoic acid receptor RXR-alpha (Homo sapiens) (UniProt P19793); experiment: as above
# [12] = target: Thyroid hormone receptor beta (Homo sapiens) (UniProt P10828); experiment: qHTS assay for small molecule agonists of thyroid hormone receptor beta signaling (AID 588545)
# Procedure, shortened: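 Compounds were tested as agonists in TR-UAS-bla-GripTite HEK 293 cells. After 18 hrs at 37 C, CCF4 substrate was added and fluorescence read after 2 hrs at room temperature.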
# [13] = qHTS assay for small molecule antagonists of retinoid X receptor alpha signaling (AID 588546); conditions: HEK293T RXRa-UAS-bla, beta-lactamase ratio, antagonist mode; measured here: W530 green channel, cytotoxicity proxy;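 further: cells stimulated with 9-cis-retinoic acid as agonist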
# Procedure, shortened: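 Beta-lactamase reporter inhibition, read as CCF4 fluorescence ratio (ex 405, em 460/530 nm) after 2 h at RT. HEK293T UAS-bla cells, 2500/well, were stimulated with 9-cis-RA at 500 or 100 nM final alongside test compound for 18 h at 37 C.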
# [14] = target: Peroxisome proliferator-activated receptor gamma (Homo sapiens) (UniProt P37231); experiment: qHTS assay for small molecule antagonists of peroxisome proliferator-activated receptor gamma signaling (AID 588537; active means well fitted inhibition curve with a large enough effect in the signal ratio, with a control signal flat, not every such curve was filed as active; the % refers to the signal ratio;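 further: reporter cells co-stimulated with 50 nM rosiglitazone agonist during compound treatment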)
# Procedure, shortened: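 Antagonist mode, beta-lactamase reporter in HEK293; charcoal/dextran FBS 1%; 3000 cells/well, 37 C 6-6.5 h; cpd titration + rosiglitazone 50 nM final, 16 h 37 C; CCF4, 2 h RT; 460/530 nm; Hill fit → IC50, efficacy.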
# [15] = target: Peroxisome proliferator-activated receptor delta (Homo sapiens) (UniProt Q03181); experiment: qHTS assay for small molecule agonists of peroxisome proliferator-activated receptor delta signaling (AID 588534)
# Procedure, shortened: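 Fluorescence from CCF4 substrate cleavage by beta-lactamase reporter, read 2 hrs at RT, measured agonist activity. Compounds were tested with 18 hrs exposure at 37 C. Concentration-response data fitted to Hill equation.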
# [16] = qHTS assay for small molecule antagonists of peroxisome proliferator-activated receptor delta signaling (AID 588535; active means well fitted inhibition curve with a large enough effect in the signal ratio, with a control signal flat, not every such curve was filed as active; the % refers to the signal ratio;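 on max response: cells co-treated with a PPAR-delta agonist as stimulator during compound exposure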); conditions: HEK293T PPARd-UAS-bla, beta-lactamase FRET ratio, 18 h; 460 nm channel
# Procedure, shortened: (§1)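 HEK293T PPAR-delta-UAS-bla cells, 4000/well, 2% charcoal/dextran FBS; 5 h 37 C; cpd titration; 18 h 37 C; CCF4 2 h RT; FI 460/530 nm; Hill fit → IC50, efficacy.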
# [17] = target: Peroxisome proliferator-activated receptor delta (Homo sapiens) (UniProt Q03181); experiment: as above
# Procedure, shortened: as §1
# Chain of Glucocorticoid receptor (Homo sapiens) (P04150 whole entry, looked up): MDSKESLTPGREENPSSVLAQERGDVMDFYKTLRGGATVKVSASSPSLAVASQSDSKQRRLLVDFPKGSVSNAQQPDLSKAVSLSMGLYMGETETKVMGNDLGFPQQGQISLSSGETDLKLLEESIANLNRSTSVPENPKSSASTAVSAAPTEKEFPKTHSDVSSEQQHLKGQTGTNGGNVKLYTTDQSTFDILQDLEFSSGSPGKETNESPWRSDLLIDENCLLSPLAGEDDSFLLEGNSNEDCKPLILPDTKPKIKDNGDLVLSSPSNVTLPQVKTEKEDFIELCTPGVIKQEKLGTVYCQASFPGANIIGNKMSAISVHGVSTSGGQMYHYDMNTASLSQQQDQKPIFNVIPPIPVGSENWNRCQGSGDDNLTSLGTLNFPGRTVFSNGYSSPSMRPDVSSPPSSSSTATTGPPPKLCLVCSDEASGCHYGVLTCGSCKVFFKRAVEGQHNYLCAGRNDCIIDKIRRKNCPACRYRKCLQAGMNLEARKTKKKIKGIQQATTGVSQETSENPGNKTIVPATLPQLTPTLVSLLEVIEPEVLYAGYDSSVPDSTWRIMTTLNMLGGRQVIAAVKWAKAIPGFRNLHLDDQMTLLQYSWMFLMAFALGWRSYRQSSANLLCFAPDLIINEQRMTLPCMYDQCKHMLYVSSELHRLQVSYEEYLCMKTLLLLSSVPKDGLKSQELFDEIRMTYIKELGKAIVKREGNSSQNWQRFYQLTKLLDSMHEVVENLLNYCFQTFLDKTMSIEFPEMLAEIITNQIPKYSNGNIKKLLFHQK
# Chain of Vitamin D3 receptor (Homo sapiens) (P11473 whole entry, looked up): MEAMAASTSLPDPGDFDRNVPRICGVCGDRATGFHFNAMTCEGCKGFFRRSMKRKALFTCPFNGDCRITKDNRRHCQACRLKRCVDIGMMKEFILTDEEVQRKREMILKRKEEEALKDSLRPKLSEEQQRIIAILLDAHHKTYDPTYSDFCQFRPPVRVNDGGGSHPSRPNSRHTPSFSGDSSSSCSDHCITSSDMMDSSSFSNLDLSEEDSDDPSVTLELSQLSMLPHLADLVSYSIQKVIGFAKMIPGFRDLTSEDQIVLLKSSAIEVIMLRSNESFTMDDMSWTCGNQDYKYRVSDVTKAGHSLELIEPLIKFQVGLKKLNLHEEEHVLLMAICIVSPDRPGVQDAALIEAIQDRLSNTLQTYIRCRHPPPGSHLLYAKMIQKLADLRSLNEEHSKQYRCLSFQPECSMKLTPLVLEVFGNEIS
# Chain of Bile acid receptor (Homo sapiens) (Q96RI1 whole entry, looked up): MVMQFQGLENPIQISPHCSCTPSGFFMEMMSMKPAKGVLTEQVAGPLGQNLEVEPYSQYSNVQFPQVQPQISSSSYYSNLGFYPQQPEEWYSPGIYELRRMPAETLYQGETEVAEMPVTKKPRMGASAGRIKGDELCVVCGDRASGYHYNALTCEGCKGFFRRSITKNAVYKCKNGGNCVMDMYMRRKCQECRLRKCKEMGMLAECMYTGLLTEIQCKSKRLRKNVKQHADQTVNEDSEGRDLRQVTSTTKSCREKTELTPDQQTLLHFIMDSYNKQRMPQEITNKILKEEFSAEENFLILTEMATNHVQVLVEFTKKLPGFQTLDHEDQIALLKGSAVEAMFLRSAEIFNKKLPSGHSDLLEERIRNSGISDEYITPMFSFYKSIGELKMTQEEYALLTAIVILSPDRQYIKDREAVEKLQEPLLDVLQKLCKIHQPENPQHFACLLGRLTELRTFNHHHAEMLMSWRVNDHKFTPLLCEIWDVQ
# Chain of Androgen receptor (Homo sapiens) (P10275 whole entry, looked up): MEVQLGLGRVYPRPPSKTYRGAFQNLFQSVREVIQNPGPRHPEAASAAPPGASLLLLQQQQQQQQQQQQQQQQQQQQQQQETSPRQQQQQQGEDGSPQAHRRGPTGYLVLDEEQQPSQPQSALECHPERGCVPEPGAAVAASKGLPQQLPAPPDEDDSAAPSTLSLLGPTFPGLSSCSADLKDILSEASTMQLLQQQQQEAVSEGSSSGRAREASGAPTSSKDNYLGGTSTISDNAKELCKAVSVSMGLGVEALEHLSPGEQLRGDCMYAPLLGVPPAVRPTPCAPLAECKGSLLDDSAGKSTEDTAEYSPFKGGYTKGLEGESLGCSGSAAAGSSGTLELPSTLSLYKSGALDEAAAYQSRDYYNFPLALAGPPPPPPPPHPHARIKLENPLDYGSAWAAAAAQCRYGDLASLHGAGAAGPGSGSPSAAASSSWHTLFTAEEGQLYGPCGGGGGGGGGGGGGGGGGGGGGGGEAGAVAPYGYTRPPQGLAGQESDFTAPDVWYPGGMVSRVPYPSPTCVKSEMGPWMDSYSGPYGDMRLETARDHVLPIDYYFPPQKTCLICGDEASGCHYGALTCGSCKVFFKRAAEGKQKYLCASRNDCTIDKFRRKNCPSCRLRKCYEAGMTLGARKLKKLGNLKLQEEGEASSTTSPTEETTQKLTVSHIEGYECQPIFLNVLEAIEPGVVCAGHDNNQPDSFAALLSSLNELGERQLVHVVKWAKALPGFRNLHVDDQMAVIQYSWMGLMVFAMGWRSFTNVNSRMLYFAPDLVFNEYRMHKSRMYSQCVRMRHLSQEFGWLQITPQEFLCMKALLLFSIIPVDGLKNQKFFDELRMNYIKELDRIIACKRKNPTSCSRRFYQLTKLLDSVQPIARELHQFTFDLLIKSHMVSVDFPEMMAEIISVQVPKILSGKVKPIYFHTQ
# Chain of Retinoic acid receptor RXR-alpha (Homo sapiens) (P19793 whole entry, looked up): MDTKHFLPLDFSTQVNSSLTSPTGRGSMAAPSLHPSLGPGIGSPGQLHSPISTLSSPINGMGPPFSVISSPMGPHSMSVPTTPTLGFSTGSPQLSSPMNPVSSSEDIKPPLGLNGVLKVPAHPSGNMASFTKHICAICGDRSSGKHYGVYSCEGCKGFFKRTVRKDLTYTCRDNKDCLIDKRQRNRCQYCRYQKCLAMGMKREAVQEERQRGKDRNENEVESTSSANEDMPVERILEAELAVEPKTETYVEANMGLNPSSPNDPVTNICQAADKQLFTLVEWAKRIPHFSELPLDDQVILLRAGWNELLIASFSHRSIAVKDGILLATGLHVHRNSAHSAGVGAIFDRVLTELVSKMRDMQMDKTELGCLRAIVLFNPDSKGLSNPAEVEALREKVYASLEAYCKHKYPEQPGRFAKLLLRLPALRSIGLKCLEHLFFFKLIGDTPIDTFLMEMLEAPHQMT
# Chain of Thyroid hormone receptor beta (Homo sapiens) (P10828 whole entry, looked up): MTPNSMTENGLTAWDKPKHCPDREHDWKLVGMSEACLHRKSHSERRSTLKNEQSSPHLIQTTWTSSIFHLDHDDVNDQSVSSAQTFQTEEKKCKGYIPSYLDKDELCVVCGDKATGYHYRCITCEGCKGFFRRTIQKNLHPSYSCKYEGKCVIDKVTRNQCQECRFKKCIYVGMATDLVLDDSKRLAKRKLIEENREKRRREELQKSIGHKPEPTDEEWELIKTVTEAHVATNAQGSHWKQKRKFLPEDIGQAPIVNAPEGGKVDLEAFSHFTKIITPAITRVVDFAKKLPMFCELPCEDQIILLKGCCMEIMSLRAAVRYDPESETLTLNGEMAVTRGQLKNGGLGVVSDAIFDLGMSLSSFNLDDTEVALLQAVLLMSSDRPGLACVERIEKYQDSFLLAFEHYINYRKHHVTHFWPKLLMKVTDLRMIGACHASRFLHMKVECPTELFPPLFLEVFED
# Chain of Peroxisome proliferator-activated receptor delta (Homo sapiens) (Q03181 whole entry, looked up): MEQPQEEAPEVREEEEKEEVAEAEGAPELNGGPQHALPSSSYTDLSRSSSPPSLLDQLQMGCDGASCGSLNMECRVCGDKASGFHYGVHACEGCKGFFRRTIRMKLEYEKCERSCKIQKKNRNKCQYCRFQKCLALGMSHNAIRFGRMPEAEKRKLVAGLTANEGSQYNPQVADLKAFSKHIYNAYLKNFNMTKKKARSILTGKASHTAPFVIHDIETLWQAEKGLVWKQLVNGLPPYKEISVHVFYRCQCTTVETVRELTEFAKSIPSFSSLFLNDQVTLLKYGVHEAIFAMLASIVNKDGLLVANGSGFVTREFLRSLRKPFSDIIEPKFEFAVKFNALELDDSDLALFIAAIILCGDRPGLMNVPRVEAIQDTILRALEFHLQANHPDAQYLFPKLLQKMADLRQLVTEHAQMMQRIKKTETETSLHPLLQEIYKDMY
# Chain of Peroxisome proliferator-activated receptor gamma (Homo sapiens) (P37231 whole entry, looked up): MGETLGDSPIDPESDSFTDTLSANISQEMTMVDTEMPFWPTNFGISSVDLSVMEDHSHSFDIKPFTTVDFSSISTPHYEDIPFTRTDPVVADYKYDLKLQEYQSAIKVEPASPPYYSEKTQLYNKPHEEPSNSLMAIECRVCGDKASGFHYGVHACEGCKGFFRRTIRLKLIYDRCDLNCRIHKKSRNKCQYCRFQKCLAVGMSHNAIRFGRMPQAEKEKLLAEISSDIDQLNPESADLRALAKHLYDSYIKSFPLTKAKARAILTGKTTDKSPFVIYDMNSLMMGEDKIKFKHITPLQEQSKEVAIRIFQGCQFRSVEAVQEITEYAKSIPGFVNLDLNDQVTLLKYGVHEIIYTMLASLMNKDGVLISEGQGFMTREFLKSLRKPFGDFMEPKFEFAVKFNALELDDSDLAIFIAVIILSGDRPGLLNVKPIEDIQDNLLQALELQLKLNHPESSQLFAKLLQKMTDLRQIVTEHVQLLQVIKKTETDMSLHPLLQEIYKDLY
structure (smiles),measurement,setting,value
Nc1ccc(Cl)cc1N,activation,[1],-2.06% (inactive)
same,Potency,[2],inactive
same,outcome,[3],inactive
same,activation,[4],0.723% (inactive)
same,activation,[5],0.0302% (inactive) and -3.42% (inactive)
same,Potency,[6],inactive
same,outcome,[7],inactive
same,Potency,[8],inactive
same,outcome,[9],inactive
same,max response,[10],13.9%
same,Potency,[11],inactive
same,outcome,[12],inactive
same,max response,[13],11.5% and -1.67%
O=C(O)CCCOc1ccc(Cl)cc1Cl,activation,[1],-19.7% (inactive)
same,Potency,[2],inactive
same,Potency,[14],inactive
same,outcome,[9],inactive
same,outcome,[12],inactive
same,max response,[13],17.8%
CCCCC(CC)COC(=O)c1ccc(N(C)C)cc1 (stereo not given),activation,[4],-1.15% (inactive) and -5.13% (inactive)
same,outcome,[15],inactive
COC(=O)c1c(Cl)c(Cl)c(C(=O)OC)c(Cl)c1Cl,activation,[4],2.52% (inactive)
same,outcome,[15],inactive
CCCCOC(=O)c1ccccc1C(=O)OCc1ccccc1,activation,[5],3.04% (inactive) and 3.89% (inactive)
same,Potency,[6],inactive
same,outcome,[15],inactive
same,max response,[16],-18.4% and -2.86%
same,Potency,[17],inactive
same,outcome,[7],inactive
same,max response,[10],-17.6% and 5.59%
same,Potency,[11],inactive
same,outcome,[12],inactive
same,max response,[13],-7.26% and -17.3%
O=C(O)c1cc(Oc2ccc(C(F)(F)F)cc2Cl)ccc1[N+](=O)[O-],Potency,[6],inactive
same,outcome,[7],inactive
same,max response,[10],11.8%
same,Potency,[11],inactive
same,outcome,[12],inactive
same,max response,[13],-4.23%
CCCCCCCCOc1ccc(C(=O)c2ccccc2)c(O)c1,activation,[4],-1.08% (inactive)
same,outcome,[15],inactive
CC1=NN(c2ccccc2)C(=O)C1,activation,[4],-5.46% (inactive) and -0.633% (inactive)
same,outcome,[15],inactive
CN(C)NC(=O)CCC(=O)O,outcome,[15],inactive
same,max response,[16],-12.7% and 32.6%
same,Potency,[17],inactive
same,outcome,[7],inactive
same,Potency,[14],inactive
same,Potency,[8],inactive
same,outcome,[9],inactive
same,max response,[10],6.92% and -25.6%
same,Potency,[11],inactive
same,outcome,[12],inactive
same,max response,[13],-8.59% and -3.29%
O=C(NO)c1ccccc1,activation,[4],-3.15% (inactive)
same,outcome,[15],inactive
C=CCNC(N)=S,outcome,[15],inactive
Cc1ccc(N)cc1O,outcome,[15],inactive
Brc1ccccc1-c1ccccc1,outcome,[15],inactive
CCCOC(=O)c1ccc(O)cc1,activation,[4],0.147% (inactive) and -2.34% (inactive) and 4.63% (inactive)
same,outcome,[15],inactive
O=S(=O)(O)C(F)(F)C(F)(F)C(F)(F)C(F)(F)C(F)(F)C(F)(F)C(F)(F)C(F)(F)F,outcome,[7],inactive
same,Potency,[14],inactive
same,Potency,[8],inactive
same,outcome,[9],inactive
same,max response,[10],-11.4% and -1.61%
same,Potency,[11],inactive
same,outcome,[12],inactive
same,max response,[13],-5.97% and -3.14%
CC(C)(C)c1ccc(O)c(O)c1,activation,[4],9.58% (inactive) and -7.97% (inactive)
same,outcome,[15],inactive
Nc1ccc(O)c([N+](=O)[O-])c1,outcome,[15],inactive
CC(C)(C)C(O)C(Oc1ccc(Cl)cc1)n1cncn1 (stereo not given),outcome,[7],inactive
same,Potency,[14],inactive
same,Potency,[8],inactive
same,outcome,[9],inactive
same,max response,[13],-12.3%
S=c1[nH]c2ccccc2s1,activation,[4],-0.945% (inactive) and -0.0694% (inactive)
same,outcome,[15],inactive
CCCCCCCCCC(CC)c1ccc(S(=O)(=O)O)cc1 (stereo not given),activation,[5],8.71% (inactive) and 0.614% (inactive)
same,Potency,[6],inactive
same,outcome,[15],inactive
same,max response,[16],-20.6% and 1.67%
same,Potency,[17],inactive
same,outcome,[7],inactive
same,Potency,[14],inactive
same,max response,[10],2.78% and -0.585%
same,Potency,[11],inactive
same,outcome,[12],inactive
same,max response,[13],-9.16% and 3.96%
Nc1ccccc1N,outcome,[15],inactive
[Cl][In]([Cl])[Cl],outcome,[15],inactive
OCc1c[nH]c2ccccc12,activation,[4],1.66% (inactive)
same,outcome,[15],inactive
Nc1nc2ccc([N+](=O)[O-])cc2s1,outcome,[15],inactive
CN(C)c1ccc(N=NS(=O)(=O)O)cc1,outcome,[15],inactive
C[C@]12C[C@H](O)[C@H]3[C@@H](CCC4=CC(=O)CC[C@@]43C)[C@@H]1CC[C@@H]2C(=O)CO,activation,[4],-2.3% (inactive)
same,outcome,[15],inactive
COc1ccccc1O,activation,[4],-0.0206% (inactive) and -3.83% (inactive) and 1.01% (inactive)
same,outcome,[15],inactive
CN(C)[C@@H]1C(=O)C(C(N)=O)=C(O)[C@@]2(O)C(=O)C3=C(O)c4c(O)cccc4[C@@](C)(O)[C@H]3[C@H](O)[C@@H]12,outcome,[7],inactive
same,Potency,[14],inactive
same,max response,[10],10.7% and 6.3% and 19.5%
same,Potency,[11],inactive
same,outcome,[12],inactive
same,max response,[13],16.2% and 7.17% and 21.1%
CN1C(=O)c2ccccc2C1=O,outcome,[15],inactive
ClC1=C(Cl)[C@]2(Cl)[C@@H]3[C@@H]4C[C@@H]([C@H]5O[C@@H]45)[C@@H]3[C@@]1(Cl)C2(Cl)Cl,activation,[5],-15% (inactive)
same,Potency,[6],inactive
same,outcome,[15],inactive
same,max response,[16],34.4%
same,Potency,[17],inactive
same,Potency,[8],inactive
same,outcome,[9],inactive
same,outcome,[12],inactive
same,max response,[13],5.74%
CCCCCCCCCCCCCCCC[N+](C)(C)C,activation,[5],4.02% (inactive)
same,Potency,[6],inactive
same,outcome,[15],inactive
same,max response,[16],-6.14%
same,Potency,[17],inactive
same,Potency,[14],inactive
same,Potency,[8],inactive
same,outcome,[9],inactive
same,max response,[13],-7.98%
CO/C=C(/C(=O)OC)c1ccccc1Oc1cc(Oc2ccccc2C#N)ncn1,activation,[5],-0.939% (inactive)
same,outcome,[15],inactive
same,Potency,[8],inactive
same,outcome,[9],inactive
same,outcome,[12],inactive
O=c1cc(-c2ccccc2)oc2ccccc12,outcome,[15],inactive
O=C1NS(=O)(=O)c2ccccc21,outcome,[15],inactive
CC(C)C(C)(C)C(C)(C)C(C)(C)S,outcome,[15],inactive
CCCCCCCCCCCCCC(=O)OC(C)C,activation,[4],-0.914% (inactive)
same,outcome,[15],inactive
